Compound activity as filed in PubChem BioAssay.
Rows were chosen to be rich in hits. Some 7.7% of all compounds tested hit in one or more screens of this group.
RE007 growth inh: less growth of the S. pombe RE007 Vpr strain. S. pombe RE007 Vpr strain, BacTiter-Glo ATP luminescence, 24 h. Potency, µM (titrated, usually from 92.2 µM), without a hit: top-dose activity change, negative = less growth, actives largely listed as inhibitors. 360,000 tested, 0.21% active; active means well fitted falling curve with a large enough effect; inconclusive means small, poorly fitted or top-dose-only effect; inactive means no such curve, though single readings can be large or run the other way; further: potency means the concentration at half of the fitted maximal effect; nearly all actives have a fitted effect of over 50% in size
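Fission yeast RE007 carrying one integrated HIV-1 vpr copy, seeded at OD 0.01 in PMG+AL medium with 23 nL pinned compound. Grown 24 h at 30 degrees; viability read by BacTiter-Glo luminescence after 5 min.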
Sm TGR inh: S. mansoni TGR enzyme inhibition; AID 485364; Q962Y6; 360,000 tested, 3% active; purified TGR, DTNB reduction, TNB absorbance 405 nm; Potency, µM (top dose mostly 114 µM), for inactives: at the highest dose activity change, negative = inhibition, usual class: inhibitors; further: potency means the concentration at half of the fitted maximal effect; nearly all actives have a fitted effect of over 60% in size
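Kinetic colorimetric format: TGR-catalysed, NADPH-driven DTNB reduction monitored via TNB absorbance. Enzyme dispensed at 20 nM; compound exposure 15 min at room temperature before reaction start.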
Tb PYK inh: inhibitors of Trypanosoma brucei pyruvate kinase; Q57TT1; TbPYK enzyme, Kinase-Glo Plus ATP luminescence, 45 min; Potency, µM (doses to about 76.8 µM), without a hit: top-dose activity, negative = inhibition, hits mostly inhibitors; 410,000 tested, 0.12% active; further: potency means the concentration at half of the fitted maximal effect; nearly all actives have a fitted effect of over 50% in size
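Readout: single end-point luminescence (Kinase-Glo Plus, 10 min). Reaction conditions were TbPYK/substrate plus 130 uM ADP, 45 min at RT, pH 7.2 TEA buffer. No-enzyme wells served as controls, and data were normalized before concentration-response fitting.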
FMDV inh: antivirals against foot and mouth disease virus; 410,000 tested, 1.2% active; AID 1159524; FMDV antiviral cell-based qHTS; Potency, µM (titrated, usually from 57.9 µM), for inactives: at the top dose activity change, negative = inhibition, hits mostly inhibitors; calls by dose curve; tested in HEK293T cells; further: read-out not given here; potency means the concentration at half of the fitted maximal effect; nearly all actives have a fitted effect of over 45% in size
HCMV antiviral: blocks human cytomegalovirus replication; 410,000 tested, 4.5% active; AID 1259415; HFF cells, HCMV-luciferase reporter, 72 h; stronger effect = lower value; activity change, negative = inhibition, % at 57.5 µM; in the data active means activity change below about -60%; inconclusive means no clear call, values can overlap the other calls; inactive means above about -39%
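Compounds were evaluated in HFFs infected with an HCMV luciferase reporter virus (MOI 1 PFU/cell). Luciferase in lysates collected 72 h post infection served as the replication measure.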
Giardia FBPA inh: inhibitors of Giardia lamblia fructose-1,6-bisphosphate aldolase; A8B2U2; purified Giardia FBPA; Potency, µM (highest dose often 59.6 µM), inactives show top-dose activity, negative = inhibition, hits mostly inhibitors; 290,000 tested, 0.71% active; further: potency means the concentration at half of the fitted maximal effect; nearly all actives have a fitted effect of over 55% in size
Target sequence (A8B2U2 whole entry, looked up): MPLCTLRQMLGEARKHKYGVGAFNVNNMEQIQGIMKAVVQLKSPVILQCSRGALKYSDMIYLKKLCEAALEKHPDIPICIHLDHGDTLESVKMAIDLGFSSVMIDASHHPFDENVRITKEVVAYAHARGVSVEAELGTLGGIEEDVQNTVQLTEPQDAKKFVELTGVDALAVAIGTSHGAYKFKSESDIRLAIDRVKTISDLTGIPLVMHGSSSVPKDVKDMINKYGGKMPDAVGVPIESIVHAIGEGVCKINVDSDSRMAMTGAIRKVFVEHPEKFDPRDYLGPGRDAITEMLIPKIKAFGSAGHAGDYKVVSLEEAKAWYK
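40 nM FBPA preincubated 10 min at RT with compound (up to 57.5 uM final), then substrate plus GAPDH/TPI/NAD/arsenate coupling and diaphorase/resazurin added. Fluorescence read after 20 min at RT, 525/598 nm.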
The depositor's hits bear a star; u = inconclusive; x = not tested or not shown; [ ] = dose if it differs, or a comment. Unless noted, the call rests on the fitted dose curve; in most records, active means well fitted curve in the direction sought with a large enough effect; inconclusive means small, poorly fitted or top-dose-only effect, or another doubt; inactive means no such curve, though single readings can be large; an effect the other way counts as inactive or inconclusive. On the % scale 0 is the no-effect control and ±100 the full control effect.

SMILES | RE007 growth inh | Sm TGR inh | Tb PYK inh | FMDV inh | HCMV antiviral | Giardia FBPA inh
COC(=O)[C@@]1(Sc2ccc(OC)cc2)CC(=O)N[C@@H]1c1ccc(OC(C)C)c(OC)c1 | x | x | x | x | -4.7 | x
Cn1c(=O)c2c(nc(NCCc3ccccc3)n2Cc2ccc(Cl)cc2)n(C)c1=O | x | -3.0% | -5.5% | u | -81.8* | x
CCc1ccccc1N1C(=O)N(Cc2ccccc2C)c2ccccc2S1(=O)=O | x | 17.2% | 0.2% | 17.0% | -105.3* | x
CC(C)=C1SC(N2CCN(c3ccc(Cl)cc3)CC2)=NC1=O | 11.5% | u | 5.9% | -14.1% | -75.1* | -8.3%
COc1ccc(/C=C2/SC(=S)N(CCCC(=O)Nc3ccc(O)cc3)C2=O)cc1OC | 15.9% | -6.0% | 3.5% | -20.5% | -73.1* | x
Cn1c(CN2CCCCC2)nc2cc(NC(=O)c3ccc(F)cc3)ccc21 | 22.9% | -0.8% | 10.1% | u | -61.6* | -8.6%
COc1ccccc1N1CCN(C(=O)c2ccoc2C)CC1 | -8.6% | 44.7µM* | -9.0% | 13.1% | 1.2 | -2.2%
COc1ccc(CCN(C)C2CC(=O)N(c3ccccc3)C2=O)cc1OC (stereo not given) | 6.31µM* | 11.2µM* | -1.9% | -4.8% | 11.2 | -2.0%
O=C1CCC[C@H]2[C@@H](Cc3ccccc3)[C@@H](NS(=O)(=O)c3ccc(F)cc3)CC[C@]23CCCN13 | x | x | x | x | -28.2 | x
CC(=O)O[C@@]1(C(C)=O)CCC2C3CC(C)C4=CC(=O)CC[C@@]4(C)C3CC[C@]21C (stereo not given in full) | x | x | -5.0% | x | x | -0.7%
CCOc1ccc(NCc2cccn2-c2nnc(N3CCC(C(=O)NCC(C)c4ccccc4)CC3)s2)cc1 (stereo not given) | x | 5.9% | -3.2% | u | -79.8* | x
Cn1c(=O)n(C)c2cc([N+](=O)[O-])c(N3CCN(C(=O)c4ccccc4)CC3)cc21 | -1.2% | -31.6% | -1.4% | -13.5% | -34.5 | -2.6%
O=C(c1nc2ncccn2n1)N1CCOc2ccc(C(O)C(c3ccccc3)c3ccccc3)cc2C1 (stereo not given) | x | x | x | -5.0% | x | x
Clc1ccc(Nc2nnc(-c3ccc4c(c3)OCO4)o2)cc1 | x | x | x | x | 98.3 | x
Cc1noc(C)c1CN1CCN2C(C(=O)Nc3ccccc3)=COC2=NC1=O | x | x | x | x | 5.0 | x
CCN1C(=O)c2cccc3cccc1c23 | -1.7% | 11.2µM* | -5.5% | x | 69.4 | u
CC1CC(C)(C)Nc2ccc(OC(=O)c3ccco3)cc21 (stereo not given) | -17.8% | -32.4% | -8.0% | u | -107.4* | x
CCN1CCN(c2ncc3c(n2)CC(c2ccc(OC)c(OC)c2)CC3=O)CC1 (stereo not given) | -19.1% | -5.0% | -7.7% | 20µM* | u | 1.3%
Cc1ccc(Sc2cncc3sc(C(N)=O)cc23)cc1 | x | x | x | 19.5% | x | -1.2%
O=C(CNC(=O)c1ccccc1F)N/N=C\C=C\c1ccccc1 | -3.1% | 22.4µM* | -0.8% | 4.9% | -12.7 | x
CC(C)OC(=O)Nc1ccc2nc(-c3cscn3)[nH]c2c1 | x | x | -12.9% | x | 12.3 | x
CC(C)N(Cc1ccccc1)C(=O)C1CCCN(c2ncnc3c2nc2n3CCCCC2)C1 (stereo not given) | -0.8% | -10.7% | -3.6% | u | -60.4* | x
O=c1cc(CCl)nc(Cc2c(Cl)cccc2Cl)[nH]1 | 12.0% | x | 2.7% | u | -92.8* | x
COc1ccc(N2CCN(C(=O)c3cc(-c4ccc(C)c(F)c4)on3)CC2)cc1 | x | -21.9% | -4.8% | -4.5% | 7.2 | x
O=C(C1=C(O)C(=O)N(Cc2ccco2)C1c1cccc(O)c1)c1ccco1 (stereo not given) | -8.2% | u | 0.0% | 50.5% | -12.3 | -18.8%
CCCCNC(=O)C(NC(=O)c1ccccc1)C(=O)c1ccccc1 (stereo not given) | -10.8% | x | x | 0.9% | -6.2 | x
COc1ccc(-c2c3c(cc(C)[n+]2[O-])oc2ccc(OC)cc23)cc1 | -15.0% | 5.8% | -10.6% | 28.2µM* | -91.4* | -1.5%
S=C(NCc1ccc(Cl)cc1Cl)NC1CCCCC1 | u | -5.4% | 0.8% | -5.9% | -77.6* | 1.9%
Cc1ccc(Nc2nnc(SC3CCOC3=O)s2)cc1 (stereo not given) | -1.8% | -20.9% | -5.9% | 11.1% | 0.2 | -21.5%
